The values that follow come from PubChem BioAssay AID1315 (University of Pittsburgh Molecular Library Screening Center, 2008).

Some of the results follow. A number with no mark means an inactive call. No rule for the calls is given here.

One may read the inhibition as the relative decrease from the control value, in per cent.

A short description of this assay: FP signal artefacts, PKD1 kinase format – biochemical, fluorescence polarization, 140K library, artefact control for PKD1 inhibitor project (AID 1315). The settings on record: PKD1 FP assay interference counter-screen, at 10 µM, hits give high values. In general terms: In fluorescence polarisation assays a small probe gives low polarisation when free and higher when bound to something large.
Consider `COc1ccc(Nc2cc(C)nc(-n3nc(C)cc3C)n2)cc1`, for which the inhibition is -21.9%. The same measure for `Cc1ccc(NC(=O)C2CCCN(S(=O)(=O)c3c(C)noc3C)C2)c(C)c1` (stereo not drawn): -13.6%; for `COc1ccccc1C(=O)NN1C(=O)C2C3C=CC(O3)C2C1=O` (stereo not drawn): -4.38%.
